About 4,000 (1.3%) of roughly 300,000 compounds were called active. The sample holds actives, similar compounds and a random draw of the others, so the mix is not that of the screen. A number with no mark means an inactive call.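 The calls were made as follows: active = mean replicate score, as percent of positive control median, at least 50; inconclusive = mean below 50 but one replicate at or above 50; inactive = mean and every replicate below 50.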

Our source for the inhibition values is PubChem BioAssay AID1662 (Broad Institute, 2009).

The assay in a line: S. pyogenes SKKanGAS growth inhibitors in kanamycin, primary screen, streptokinase expression inhibitor project, SKKanGAS strain, BacTiter-Glo luminescence (AID 1662).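 Also: strain carries kanamycin resistance gene driven by streptokinase promoter and grows in 40 µg/ml kanamycin; loss of luminescence reflects streptokinase promoter inhibition or plain growth inhibition; 0% = median of DMSO wells and 100% = positive control at its reference dose.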 The following applies: 6 h, at 7.5 µM, hits give high values.
With `COc1ccc(S(=O)(=O)NCC(=O)NC2CC2)cc1OC`, the inhibition is -2.16%.

For the compound `CC(C)S(=O)(=O)c1csc(NC(=O)Nc2ccc(Cl)cc2)c1Cl`, the inhibition was 60% (active).

As to `COc1cc2ccccc2cc1C(=O)N(CCN(C)C)c1nc2c(F)cccc2s1`, the inhibition was 0.17%.

Regarding `COc1ccc(S(=O)(=O)N2CCOC23CCN(S(=O)(=O)c2ccc([N+](=O)[O-])cc2)CC3)cc1`, the inhibition was 2.41%.

As to `c1ccc(-c2nc(NCc3ccco3)c3ccccc3n2)cc1`, the inhibition was -7.68%.

As for `OCc1ccc(-c2ccccc2)c(-c2ccccc2)c1`, the inhibition was -11.9%.

On to `COc1ccc(C(=O)NC2CC2)cc1OC1CCN(Cc2cnn(C)c2)CC1`, for which the inhibition is 7.48%.

Regarding `O=C(CCN1C(=O)[C@@H]2Cc3ccccc3CN2C1=O)NCc1ccccc1`, the inhibition is -1.78%.

As for `CCCC(=O)Nc1nc2ccc(NC(=O)c3cccnc3)cc2s1`, the inhibition was -13.3%.

Turning to `CCn1c(N)c(Br)c(=O)[nH]c1=O`, the inhibition is 0.526%.

In the case of `COc1ccc(/C=N/NC(=O)C2CC2)c(OC)c1OC`, the inhibition is 14.5%.

With `C=CC1=C(C(=O)O)N2C(=O)[C@@H](NC(=O)/C(=N/OCC(=O)O)c3csc(N)n3)[C@H]2SC1`, the inhibition was 109% (active).

With `O=C(Nc1c2c(nn1-c1ccccc1)CS(=O)(=O)C2)C1CCCC1`, the inhibition was -3.29%.

As for `O=S(=O)(c1cccc(-c2cn3ccccc3n2)c1)N1CCCC1`, the inhibition was -3.54%.

`CCOC(=O)c1ccc(NC(=O)c2nc[nH]c2C(=O)N[C@@H](CCCCNC(=O)OC(C)(C)C)C(=O)OC(C)(C)C)cc1`: the inhibition is 50.8% (active).

Turning to `O=C(CN1C(=O)S/C(=C\c2ccccc2F)C1=O)NCCCn1ccnc1`, the inhibition was 2.35%.

Regarding `O=C(O)CCN(Cc1ccccc1)S(=O)(=O)c1c(Cl)cccc1Cl`, the inhibition is 8.43%.

Regarding `C[C@H](NC(=O)c1nc[nH]c1C(=O)N[C@@H](C)C(=O)OC(C)(C)C)C(=O)OC(C)(C)C`, the inhibition is 1.23%.

As for `O=C(NNC(=S)NCc1ccco1)C(c1ccccc1)c1ccccc1`, the inhibition is 12.9%.

In the case of `Cc1cccc(NC(=S)NCCN(C2CCCCC2)C2CCCC2)c1`, the inhibition is -5.79%.

In the case of `Cc1cccc(N2CCN(C(=O)c3cnn4c(C(F)F)cc(-c5ccccc5)nc34)CC2)c1C`, the inhibition was 38.6%.

`O=C(COC(=O)c1ccccc1)Nc1ccccc1Sc1ccccc1`: the inhibition is 58.2% (active).

`CC(C)C(=O)Nc1nnc(SCC(=O)N2C(C)CCCC2C)s1` (stereo not given): the inhibition was -1.25%.

Consider `COc1ccc(C(CNC(=O)c2cc3c(s2)CCCC3)N2CCOCC2)cc1` (stereo not given), for which the inhibition is -4.29%.

As for `CC1CCc2[nH]c3ccc(C(=O)N(C)CC(=O)Nc4cccc(F)c4)cc3c2C1` (stereo not given), the inhibition is -8.76%.

With `COc1ccc(NC(=O)Nc2cccc3cccnc23)cc1`, the inhibition was -7.39%.

With `COCC(C)n1c(C)cc(C(=O)CSc2cc(C)c3ccccc3n2)c1C` (stereo not given), the inhibition was 2.07%.

As for `O=C(NCc1cccnc1)Nc1cccc(NC(=O)NCc2cccnc2)c1F`, the inhibition is -0.181%.

As for `CC(C)Oc1ccc(/C=N/NC(=O)c2nnn(-c3nonc3N)c2CN(C)C2CCCCC2)cc1`, the inhibition is 18.9%.

For `COc1ccc(N=Nc2ccc(O)c(P(=O)(c3ccccc3)c3ccccc3)c2)cc1`, the inhibition is 41.2%.

Take `Cc1ccc(OCc2n[nH]c(=S)n2-c2ccc(C)cc2)cc1`: the inhibition is -0.726%.

For `CN(C)CCN(Cc1ccccc1)S(=O)(=O)c1csc(C(N)=O)c1`, the inhibition is -1.24%.

For `O=C(CCc1nnc2ccc(NCc3ccco3)nn12)Nc1cc(F)ccc1F`, the inhibition is -0.213%.

With `Cc1nn(C)c(C)c1S(=O)(=O)N1CCC(CO)(Cc2ccc(Cl)cc2)CC1`, the inhibition is -2.57%.

On to `Cc1ccc(CN2CCC(N3CCC(C(=O)NCC4CCCO4)CC3)CC2)o1` (stereo not given), for which the inhibition was 4.3%.

On to `O=C(NCc1ccncc1)C1CCCN(S(=O)(=O)c2ccc(Br)cc2)C1` (stereo not given), for which the inhibition is 3.53%.

With `O=C(OCC(=O)c1c[nH]c2ccccc12)c1cccc(O)c1`, the inhibition is -11.7%.

As for `CC(C)N1CCC(=NNc2ccc([N+](=O)[O-])cc2S(=O)(=O)N2CCOCC2)CC1`, the inhibition is 17.1%.

With `O=C(NCCc1ccccn1)c1cc(-c2ccc(Cl)cc2)nc2ccccc12`, the inhibition was 1.78%.

Turning to `CC(=O)Nc1ccc(NS(=O)(=O)c2ccc3c(c2)NC(=O)CC(=O)N3)cc1`, the inhibition was -2.61%.

On to `COC(=O)CNS(=O)(=O)c1ccc(Cc2ccc(S(=O)(=O)NCC(=O)OC)cc2)cc1`, for which the inhibition is 0.851%.

On to `CCOc1ccc(NC(=O)NNC(=O)c2ccc(Cl)cc2Cl)cc1`, for which the inhibition was -4.81%.

Consider `CC1CCN(C(NC(=O)c2ccco2)C(=O)c2ccccc2)CC1` (stereo not given), for which the inhibition was -2.13%.

For the compound `CCn1cc(C(=O)NCCO)c(=O)c2cc(F)c(N3CCN(C)CC3)cc21`, the inhibition was 1.21%.

Regarding `Cc1cc(Cl)c2oc(C(=O)N3CCC(O)(c4ccccc4)CC3)c(C)c2c1`, the inhibition was 64.2% (active).

With `O=C(Nc1cc(C(F)(F)F)ccc1Cl)C(=O)N1CCCCC1`, the inhibition was -4.87%.

On to `O=C(CSc1ccc(-c2ccccn2)nn1)Nc1ccccc1`, for which the inhibition is -3.36%.

In the case of `Cc1[nH]n(-c2cccc(Cl)c2)c(=O)c1/C=N/n1c(C)nc2ccccc2c1=O`, the inhibition is 79.2% (active).

As to `Cc1ccccc1NC(=O)CNc1ccccc1N1CCCCC1`, the inhibition is 9.21%.

In the case of `Cc1nnc(SCC(=O)Nn2cnnc2)s1`, the inhibition was 4.69%.

With `Cc1ccc(S(=O)(=O)/N=C(\CN2CCOCC2)N2CCOCC2)cc1`, the inhibition was 2.49%.

With `COc1cc2c(cc1OC)C(c1cccc([N+](=O)[O-])c1)=NCC2`, the inhibition is -3.25%.

For `O=C(Nc1ccc(C(=O)N2CCCCC2)cc1)c1cccc([N+](=O)[O-])c1`, the inhibition was 6.65%.

Turning to `COc1ccc(CCNC(=O)C(=O)Nc2ccc3nc4n(c(=O)c3c2)CCCCC4)cc1OC`, the inhibition is 58.4% (active).

Turning to `CCOc1ccccc1/C=N/Nc1nc2ccccc2o1`, the inhibition was 2.09%.

As to `NC(N)=N/N=C/c1ccc(OCc2ccc(Cl)cc2Cl)cc1`, the inhibition is 50.8% (active).

With `Cc1cc(C)c2nc(-c3cccnc3)cc(C(=O)Nc3ccc(S(=O)(=O)Nc4onc(C)c4C)cc3)c2c1`, the inhibition is 64.7% (active).

With `Cc1cc(C)c(NC(=O)c2oc3ccccc3c2COc2ccccc2)c(C)c1`, the inhibition was 58.7% (active).

Regarding `O=C(Nc1cn(-c2ccccc2)nc1-c1ccccc1)c1ccccc1`, the inhibition is -2.24%.

`CO/N=C/CC(=O)c1ccc(OC)cc1`: the inhibition was -3.09%.

On to `Cc1cc(C)c(C2C3=C(Nc4c2c(C)nn4-c2ccccn2)c2ccccc2C3=O)c(C)c1` (stereo not given), for which the inhibition was 57.1% (active).

In the case of `Cc1cc(C)cc(OCC(=O)Nc2cc(NC(=O)COc3cc(C)cc(C)c3)cc(C(=O)O)c2)c1`, the inhibition is 26%.

Take `CCc1ccc2c(c1)C1(NN=C(c3ccccc3)S1)C(=O)N2` (stereo not given): the inhibition was 96.7% (active).

`CC1(C)c2[nH]c3ccccc3c2C[C@H]2C(=O)N(N)CC(=O)N21`: the inhibition was 1.39%.

As for `CSCCNC(=O)c1ccc2nc(Cc3ccccc3F)oc2c1`, the inhibition is 2.77%.

On to `COc1ccc(N2CCC(CNC(=S)Nc3c(C)cccc3C)C2)cc1` (stereo not given), for which the inhibition was -4.36%.

Consider `CCN(CC(=O)Nc1cc(Cl)ccc1C)C(=O)CN1C(=O)NC2(CCCC2)C1=O`, for which the inhibition is 9.28%.

As to `Cc1nc(COc2cc3oc(=O)cc(C)c3cc2Cl)cs1`, the inhibition was -7.93%.

In the case of `CO/N=C(\C(=O)N[C@@H]1C(=O)N2C(C(=O)O)=C(COC(C)=O)CS[C@H]12)c1csc(N)n1` (stereo in doubt), the inhibition is 33%.

For the compound `O=[N+]([O-])c1ccc(S(=O)(=O)Nc2cccc(-c3ccc(N4CCCC4)nn3)c2)cc1`, the inhibition was 0.0506%.

With `CS(=O)(=O)c1ccc(-c2nnn(CC(=O)Nc3ccc4c(c3)OCCO4)n2)cc1`, the inhibition was -16.5%.

With `C=CCn1c(SCC(=O)/C(C#N)=C(\C)N)nc2sc(C)c(C)c2c1=O`, the inhibition is 58.1% (active).

On to `COc1cc(C(=O)OC(C)C(=O)NCC2CCCCC2)cc(NC(=O)c2ccco2)c1OC` (stereo not given), for which the inhibition is -4.57%.

For `Cc1nc2c(-c3ccccc3)c(C)[nH]n2c(=O)c1Cl`, the inhibition is 18.8%.

Take `CCOC(=O)c1cnc(Nc2nc3ccccc3o2)nc1CSC(=S)N1CCCCC1`: the inhibition is 30.1%.

As for `COC(=O)c1cc(OC)ccc1-c1ccc(OC)cc1`, the inhibition is 11%.

Turning to `CCc1cc(=O)oc2c(C)c(OCC(=O)N3CC[C@@]4(O)CCCC[C@H]4C3)ccc12`, the inhibition was -5.4%.

Turning to `CCCCCCCCCCCCC(NC(C)=O)(C(=O)OCC)C(=O)OCC`, the inhibition is 61.2% (active).

Turning to `O=c1[nH]oc(O)c1-c1ncc(C(F)(F)F)cc1Cl`, the inhibition was -8.5%.

`CCOc1cc(N2CCOCC2)c(OCC)cc1NC(=O)c1cc(C)nc2ccccc12`: the inhibition is 6.5%.
